The panel holds about 83,000 compounds, 20% with a hit somewhere; the sample as a whole holds those more often.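 Cell lines were cultured in 96-well plates, exposed to a single compound concentration, and assessed for percent growth 48 hours later.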 Unmarked numbers belong to inactive results. Calls of active or inactive are those of the source. How the source made its calls: active means growth percent below 10; inactive means the rest.

The test system of the experiment is PC-3 prostate. Description: NCI-60 one-dose screen, 48 h (100 = growth as untreated, 0 = no growth, -100 = all killed). The conditions noted are these: 10 µM unless noted.
Take `NC(=O)N1N=C(c2cc3ccccc3oc2=O)CC1c1cn(-c2ccccc2)nc1-c1ccc(Cl)cc1` (centres undefined): the growth was 25.9%.
Take `COc1cnc2c(c1)C(=O)c1c-2n(CCCNCC2CC2)c(=O)c2cc(F)ccc12`: the growth is 9.61% (active).
The same measure for `O=C(Nc1cc(F)cc2cccnc12)c1cnc(N2CCOCC2)cn1`: 62.9%; for `O=C1[C@H]2Cc3c([nH]c4ccccc34)[C@@H](c3c(Cl)cccc3Cl)N2C(=O)CN1C1CCN(Cc2ccccc2)CC1`: 77.8%; for `COc1cc(/C=N/n2cnc3oc(-c4ccccc4)cc3c2=N)cc(CN2CCN(C)CC2)c1O`: 77.7%.
The same measure for `Oc1ccc(-c2nnc(SCc3ccc(O)c4ncccc34)n2-c2ccccc2)cc1`: 32.3%.
The same measure for `CN(C)C(=O)c1ccccc1-n1cnc2ccccc2c1=O`: 97.2%; for `Oc1ccc(CSc2nnc(-c3ccc(Cl)cc3)o2)c2cccnc12`: 21.4%; for `NNC(=O)c1sc2nc(-c3cnccn3)cc(-c3cccs3)c2c1N`: 90.1%.
Take `COc1ccc(OC)c([C@H]2c3[nH]c4ccccc4c3C[C@H]3C(=O)N(CCCCCCC(=O)NO)CC(=O)N23)c1`: the growth is 77.9%.
For the compound `CCCCCCCCNC(=O)c1ccc(Cn2c(CCCC)nc3c(N)nc4ccccc4c32)cc1`, the growth was 41.5%.
The same measure for `O=C1[C@@H]2Cc3c([nH]c4ccccc34)[C@H](c3c(Cl)cccc3Cl)N2C(=O)CN1C1CCN(Cc2c(F)cccc2F)CC1`: 69.9%; for `O=C(CCCCCCN1CC(=O)N2[C@@H](c3cccc(Cl)c3)c3[nH]c4ccccc4c3C[C@H]2C1=O)NO`: 42.6%; for `CC(C)N=C(N/C(N)=N/c1nc2ccccc2s1)NC(C)C`: 64%.
The figure for `CCCCOc1ccc(S(=O)(=O)N2CCN(c3nccc(N4CCOCC4)n3)CC2)cc1` is 41.3%; for `O=C(NCCCNc1cc(-c2cn(-c3ccccc3)nc2-c2cccc(O)c2)ccn1)Nc1cc(C(F)(F)F)cc(C(F)(F)F)c1` it is 39.9%; for `O=[N+]([O-])c1ccc(-c2nnc(SCc3ccc(O)c4ncccc34)n2-c2ccccc2)cc1` it is 21%.
`Cc1ccc(Nc2ncnc3c2c(C)nn3-c2ccc([N+](=O)[O-])cc2)cc1`: the growth is 78.4%.
Regarding `COc1cc2cc(Oc3ccc(NC(=O)Nc4cc(C(F)(F)F)cc(C(F)(F)F)c4)cc3)c(C)nc2cc1OCCN(C)C`, the growth is 110%.
The same measure for `COc1cc2cc(Oc3ccc(NC(=O)Nc4cccc(C(F)(F)F)c4)cc3)c(C)nc2cc1OCCN(C)C`: 85.9%; for `N/C(=N\c1nc2ccc([N+](=O)[O-])cc2s1)C(Cl)(Cl)Cl`: 49.1%.
The same measure for `Nc1ccc(-c2nnc(SCc3ccc(O)c4ncccc34)o2)cc1`: 0.0718% (active).
`COc1ccc(-c2ccnc3c(C#N)c(Nc4ccccc4)nn23)cc1OC`: the growth is 89.2%.
With `Nc1c(C(=O)c2ccccc2)sc2nc(-c3cnccn3)cc(-c3cccs3)c12`, the growth was 100%.
`C/C(=C(/C)C1CC1CCN(C(=O)c1ccccn1)S(=O)(=O)c1ccc(C)cc1)C1CCCCC1` (centres undefined): the growth was 93.4%.
Turning to `Oc1ccc(CSc2nnc(-c3ccccc3)n2-c2ccccc2)c2cccnc12`, the growth was 23%.
The figure for `Oc1ccc(CSc2nnc(-c3ccc(Oc4ccccc4)cc3)n2-c2ccccc2)c2cccnc12` is 17.3%; for `O=C(CSc1ccc(-c2nc3ccccc3[nH]2)cn1)N1CCN(c2ccccc2F)CC1` it is 57.7%.
The figure for `COc1cc2cc(Oc3ccc(NC(=O)c4cccc(C(F)(F)F)c4)cc3)c(C)nc2cc1OCCN(C)C` is 74.2%; for `CCCC(=O)NC(c1cccnc1)c1cc(C(C)=O)c2cccnc2c1O` (centres undefined) it is 39.2%.
As to `O=C(CCCCCCN1CC(=O)N2[C@@H](c3ccc(Cl)c(F)c3)c3[nH]c4ccccc4c3C[C@H]2C1=O)NO`, the growth was 63.8%.
The same measure for `O=C1NC(=O)/C(=C/c2ccc(OCc3cc4ccccc4nc3Cl)cc2)S1`: 92%.
The figure for `O=C(O)c1ccc(-n2cc(CNc3ccc(F)cc3)c(-c3ccc(C(F)(F)F)cc3)n2)cc1` is 79.4%; for `Oc1ccc(CSc2nnc(-c3ccncc3)o2)c2cccnc12` it is 12.7%.
The same measure for `COc1ccc(C2C(C#N)=C(N)Oc3c2sc2ccc(C)cc32)cc1` (centres undefined): 33.1%; for `Oc1ccc(CSc2nnc(-c3ccncc3)n2-c2ccccc2)c2cccnc12`: 18.9%; for `Oc1ccc(CSc2nnc(-c3cnccn3)n2-c2ccccc2)c2cccnc12`: 30%.
For `O=C(COc1ccc(/C=C2\SC(=O)NC2=O)cc1)Nc1ccc(C(=O)/C=C/c2cc3ccccc3nc2Cl)cc1`, the growth is 65.6%.
Take `COc1ccc(N2CCN(C(=O)CSc3ccc(-c4nc5cc(C)c(C)cc5[nH]4)cn3)CC2)cc1`: the growth was 56.4%.
